The panel holds about 83,000 compounds, 20% with a hit somewhere; the sample as a whole holds those more often.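 The test compound was applied at a single concentration to cells in 96-well plates for 48 hours, and percent growth was recorded.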 The source made the active and inactive calls. How the source made its calls: active means growth percent below 10; inactive means the rest.
Legend:
Experiment in all cases: NCI-60 one-dose screen, 48 h (100 = growth as untreated, 0 = no growth, -100 = all killed)
Details in all cases: 10 µM unless noted
SK-MEL-2 melanoma = tested on: SK-MEL-2 melanoma
EKVX NSCLC = tested on: EKVX NSCLC
SN12C renal = tested on: SN12C renal
UO-31 renal = tested on: UO-31 renal
TK-10 renal = tested on: TK-10 renal
ACHN renal = tested on: ACHN renal
CAKI-1 renal = tested on: CAKI-1 renal
A498 renal = tested on: A498 renal
CCRF-CEM leukemia = tested on: CCRF-CEM leukemia
MOLT-4 leukemia = tested on: MOLT-4 leukemia

Measured: growth

COc1ccc(CN2c3ccccc3Sc3ccccc32)cc1F
inactive: SK-MEL-2 melanoma 39.8% | EKVX NSCLC 34.4% | SN12C renal 45.2% | UO-31 renal 45.6% | TK-10 renal 47.4% | ACHN renal 41.8% | CAKI-1 renal 54.4% | CCRF-CEM leukemia 22.1% | MOLT-4 leukemia 27.3%
active: A498 renal -1.48%

CCC(C(=O)[C@@H](C)[C@@H](O)[C@H](C)[C@@H]1O[C@@H]([C@@H](CC)C(=O)ONC(=O)c2ccccc2)CC[C@@H]1C)[C@H]1O[C@]2(C=CC(=O)[C@]3(CC[C@@](C)([C@H]4CC[C@](O)(CC)[C@H](C)O4)O3)O2)[C@H](C)C[C@@H]1C (stereo not given in full)
active: SK-MEL-2 melanoma -4.05% | SN12C renal -48.6% | UO-31 renal -95.1% | ACHN renal -47.3% | CCRF-CEM leukemia -11.2% | MOLT-4 leukemia -2.14%
inactive: EKVX NSCLC 33.5% | TK-10 renal 52.8% | CAKI-1 renal 16.5% | A498 renal 16.8%

CCOC(=O)c1cc2c(n1Cc1cc(OC)c(OC)c(OC)c1)-c1nc(N)sc1CCC2
active: A498 renal 7.34%
inactive: SK-MEL-2 melanoma 32.6% | EKVX NSCLC 65.6% | SN12C renal 88.5% | UO-31 renal 57% | TK-10 renal 74.4% | ACHN renal 77.2% | CAKI-1 renal 55.9% | CCRF-CEM leukemia 41.1% | MOLT-4 leukemia 66.7%

CC(=O)c1c(C)nc(SCC(=O)Nc2cccc(O)c2)n1-c1ccc(Cl)cc1
inactive: SK-MEL-2 melanoma 104% | EKVX NSCLC 96.4% | SN12C renal 83.8% | UO-31 renal 86.3% | TK-10 renal 107% | ACHN renal 107% | CAKI-1 renal 90.6% | A498 renal 91.9% | CCRF-CEM leukemia 96% | MOLT-4 leukemia 95.4%

COC(=O)c1nc(-c2ccccc2)oc1S(=O)(=O)Cc1ccccc1
active: TK-10 renal 5.41% | ACHN renal -35% | CAKI-1 renal 8.14% | CCRF-CEM leukemia -6.08% | MOLT-4 leukemia -9.29%
inactive: SK-MEL-2 melanoma 80.2% | EKVX NSCLC 119% | SN12C renal 93.5% | UO-31 renal 72.9% | A498 renal 98.1%

O=C(CN1C(=O)S/C(=C\C(Cl)=C\c2ccccc2)C1=O)NCCc1ccc(O)cc1
inactive: EKVX NSCLC 44.4% | SN12C renal 16% | TK-10 renal 24.1% | CAKI-1 renal 39.3% | A498 renal 94.2%
active: SK-MEL-2 melanoma 6.1% | UO-31 renal -50.7% | ACHN renal -69.3% | CCRF-CEM leukemia 6.23% | MOLT-4 leukemia 5.15%

CCOC(=O)[C@@H]1CSC(CC)=C(C(=O)O)N1
inactive: SK-MEL-2 melanoma 111% | EKVX NSCLC 105% | SN12C renal 98.4% | UO-31 renal 85.1% | TK-10 renal 110% | ACHN renal 97.6% | CAKI-1 renal 97.1% | A498 renal 108%
active: CCRF-CEM leukemia -12.6% | MOLT-4 leukemia -5.82%

COc1ccccc1N1CCCCC1
inactive: SK-MEL-2 melanoma 104% | EKVX NSCLC 98.1% | SN12C renal 93.9% | UO-31 renal 98.9% | TK-10 renal 95% | ACHN renal 103% | CAKI-1 renal 97.8% | A498 renal 83.9% | CCRF-CEM leukemia 108% | MOLT-4 leukemia 100%

CC1OC(n2c3ccccc3c3c4c(c5c6ccccc6[nH]c5c32)C(=O)N(CCN2CCCC2)C4=O)CC(O)C1O (stereo not given)
inactive: SK-MEL-2 melanoma 86.5% | EKVX NSCLC 57% | SN12C renal 42% | UO-31 renal 44.5% | TK-10 renal 68.9% | ACHN renal 16.6% | CAKI-1 renal 20.1% | A498 renal 55.5% | CCRF-CEM leukemia 27.2% | MOLT-4 leukemia 11.3%

CC(O)(c1ccccc1)C(c1ccccc1)C1CCCCN1 (stereo not given)
inactive: SK-MEL-2 melanoma 117% | EKVX NSCLC 104% | SN12C renal 93.1% | UO-31 renal 93.5% | TK-10 renal 102% | ACHN renal 107% | CAKI-1 renal 102% | A498 renal 106% | CCRF-CEM leukemia 101% | MOLT-4 leukemia 99.7%

CC(C)C1=NOC(=O)C1=Cc1cn(-c2ccccc2)nc1-c1ccc(F)cc1
inactive: SK-MEL-2 melanoma 94.6% | EKVX NSCLC 97.2% | SN12C renal 62.8% | UO-31 renal 74.2% | TK-10 renal 75.2% | ACHN renal 71.4% | CAKI-1 renal 62.2% | A498 renal 82.2% | CCRF-CEM leukemia 10.7% | MOLT-4 leukemia 17.8%

Cn1cc(-c2csc(-c3cn(C(=O)OC(C)(C)C)c4ccc(Br)cc34)n2)c2ccnc(Cl)c21
inactive: SK-MEL-2 melanoma 96.3% | EKVX NSCLC 87.7% | SN12C renal 93.6% | UO-31 renal 96% | TK-10 renal 92.9% | ACHN renal 82.8% | CAKI-1 renal 96.4% | A498 renal 89.6% | CCRF-CEM leukemia 93.1% | MOLT-4 leukemia 90.9%

N#Cc1c(-c2ccc(Cl)cc2)nc(NN2C(=O)c3ccccc3C2=O)nc1N1CCOCC1
inactive: SK-MEL-2 melanoma 110% | EKVX NSCLC 103% | SN12C renal 99.9% | UO-31 renal 84.4% | TK-10 renal 100% | ACHN renal 104% | CAKI-1 renal 90.4% | A498 renal 94.7% | CCRF-CEM leukemia 103% | MOLT-4 leukemia 97.8%

CCOC(=O)C1=C(N)Oc2c(sc3c(F)cccc23)C1c1ccc(O)cc1 (stereo not given)
active: MOLT-4 leukemia 9.73%
inactive: SK-MEL-2 melanoma 14.3% | EKVX NSCLC 42.4% | SN12C renal 56% | UO-31 renal 30.1% | TK-10 renal 74% | ACHN renal 42.3% | CAKI-1 renal 57.6% | A498 renal 43.2% | CCRF-CEM leukemia 20.3%

Cn1c(=O)c2nc(/C=C/c3ccccc3)c(=O)[nH]c2n(C)c1=S
inactive: SK-MEL-2 melanoma 109% | EKVX NSCLC 101% | SN12C renal 104% | UO-31 renal 86.9% | TK-10 renal 115% | ACHN renal 105% | CAKI-1 renal 92.1% | A498 renal 97.8% | CCRF-CEM leukemia 101% | MOLT-4 leukemia 103%

Cc1csc(Nc2nc(-c3ccccn3)nc(C(Cl)(Cl)Cl)n2)n1
inactive: SK-MEL-2 melanoma 95.8% | EKVX NSCLC 95.1% | SN12C renal 97.9% | UO-31 renal 84.3% | TK-10 renal 94.8% | ACHN renal 79.7% | CAKI-1 renal 82.2% | A498 renal 90.7% | CCRF-CEM leukemia 59.2% | MOLT-4 leukemia 67.9%

CC1CCc2c(C(=O)Nc3ncc(Cc4cccc([N+](=O)[O-])c4)s3)csc2C1 (stereo not given)
inactive: SK-MEL-2 melanoma 52.7% | EKVX NSCLC 25.6% | SN12C renal 41.7% | UO-31 renal 32.4% | TK-10 renal 46.7% | ACHN renal 30.5% | CAKI-1 renal 19.2% | A498 renal 10.7% | CCRF-CEM leukemia 16.8% | MOLT-4 leukemia 26%

O=C1c2ccc3c4c5ccc(c24)C(=O)N1CCCOCCCCOCCCNCc1ccc(cc1)CNCCCOCCCCOCCCN(C3=O)C5=O
inactive: UO-31 renal 64.7% | TK-10 renal 21.6% | A498 renal 93.7%
active: SK-MEL-2 melanoma -35.8% | EKVX NSCLC -63.1% | SN12C renal -82.9% | ACHN renal -65.7% | CAKI-1 renal -1.05% | CCRF-CEM leukemia -0.763% | MOLT-4 leukemia -12.3%

N#Cc1c(-c2ccccc2)cc(-c2ccccc2)n(CCCC(=O)Nc2ccccc2N)c1=O
inactive: SK-MEL-2 melanoma 46.4% | EKVX NSCLC 79.1% | SN12C renal 70.5% | UO-31 renal 49.1% | TK-10 renal 104% | ACHN renal 63.8% | CAKI-1 renal 38.2% | CCRF-CEM leukemia 56.3% | MOLT-4 leukemia 47.4%
active: A498 renal -5.55%

COc1ccc(C(C)=O)cc1S(=O)(=O)Nc1c(N)nc(SC)[nH]c1=O
inactive: SK-MEL-2 melanoma 111% | EKVX NSCLC 101% | SN12C renal 103% | UO-31 renal 94.5% | TK-10 renal 109% | ACHN renal 106% | CAKI-1 renal 93.2% | A498 renal 106% | CCRF-CEM leukemia 107% | MOLT-4 leukemia 99.6%

C=C1C(=O)O[C@H]2[C@H]1CC/C(COC(=O)/C=C\C(=O)NCc1ccc(Cn3c(=O)sn(CCI)c3=O)cc1)=C\CC[C@@]1(C)O[C@@H]21
active: CCRF-CEM leukemia -28.2% | MOLT-4 leukemia 3.38%
inactive: SK-MEL-2 melanoma 75% | EKVX NSCLC 61.7% | SN12C renal 57.9% | UO-31 renal 55.1% | TK-10 renal 19.4% | ACHN renal 15.9% | CAKI-1 renal 25.7% | A498 renal 143%

O=c1c2cccc3c(N4CCCC4)ccc(c32)c2nc3ccccc3n12
active: MOLT-4 leukemia 2.57%
inactive: SK-MEL-2 melanoma 113% | EKVX NSCLC 75.9% | SN12C renal 64.8% | UO-31 renal 56.2% | TK-10 renal 87.6% | ACHN renal 52.3% | CAKI-1 renal 51.3% | A498 renal 38% | CCRF-CEM leukemia 53.7%

CC(=O)Oc1ccc(/C(=C(\C)c2ccc(Cl)cc2)c2ccc(OCCN3CCCCC3)cc2)cc1
inactive: SK-MEL-2 melanoma 58.4% | EKVX NSCLC 62.7% | SN12C renal 64.6% | UO-31 renal 47.7% | TK-10 renal 68.4% | ACHN renal 58.3% | CAKI-1 renal 74.9% | A498 renal 57.5% | CCRF-CEM leukemia 17.5%
active: MOLT-4 leukemia -8.3%

O=C(O)CCN1C(=O)/C(=C/C(Cl)=C/c2ccccc2)SC1=S
active: ACHN renal -65.3% | CCRF-CEM leukemia 1.73%
inactive: SK-MEL-2 melanoma 43.7% | EKVX NSCLC 39.1% | SN12C renal 11.9% | UO-31 renal 35.8% | TK-10 renal 49.7% | CAKI-1 renal 23.8% | A498 renal 43.5% | MOLT-4 leukemia 10.6%

— PubChem BioAssay (NCI)
